Values joined by “and” are separate entries in the source; they are usually repeats but may differ in a detail not shown here. Identical values can stand only once. The source holds several records for some structures; these can differ, active in one and inactive in another. Active and inactive are the calls of the source. Rule for the calls: active = hit-call score of the fitted dose curve at least 0.9, where 1 is the maximum; inactive = score below 0.9.
Assays:
[1] = read-out: TIMP metallopeptidase inhibitor 2 (TIMP2), TIMP2 (gene 7077); experiment: BSK_KF3CT_TIMP2: BioMAP Diversity Plus: KF3CT Assay for TIMP metallopeptidase inhibitor 2 (TIMP2) Biomarker Activity (AID 2283071); settings: primary human keratinocytes with fibroblasts; actives raise or lower the signal
Outline: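 TIMP-2 measured by ELISA at 24 h in human keratinocyte/fibroblast primary co-cultures exposed to chemicals. Both increases and decreases were fitted against DMSO. Parallel cultures were stained with SRB for total protein as an overt-cytotoxicity check.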

[2] = read-out: Transforming growth factor beta 1 (TGFb1), TGFB1 (gene 7040); experiment: BSK_KF3CT_TGFb1: BioMAP Diversity Plus: KF3CT Assay for Transforming growth factor beta 1 (TGFb1) Biomarker Activity (AID 2283072); settings: primary human keratinocytes with fibroblasts; actives raise or lower the signal
Outline: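 ELISA quantifies TGF-b1 at 24 h post-dose in a primary human skin co-culture of keratinocytes and fibroblasts, with gain or loss judged against DMSO. Parallel SRB total-protein staining flags overt cytotoxicity.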

[3] = read-out: C-C motif chemokine 2 (Homo sapiens) (UniProt P13500); experiment: BSK_KF3CT_MCP1: BioMAP Diversity Plus: KF3CT Assay for Monocyte Chemoattractant Protein 1 (MCP1/CCL2) Biomarker Activity (AID 2283073); settings: primary human keratinocytes with fibroblasts; actives raise or lower the signal
Outline: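 KF3CT skin co-culture (keratinocytes/foreskin fibroblasts), 24 h post-dose; MCP-1 by ELISA; gain/loss of signal fit bidirectionally vs DMSO baseline.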

[4] = read-out: Matrix Metallopeptidase 9 (MMP9), MMP9 (gene 4318); experiment: BSK_KF3CT_MMP9: BioMAP Diversity Plus: KF3CT Assay for Matrix Metallopeptidase 9 (MMP9) Biomarker Activity (AID 2283074); settings: primary human keratinocytes with fibroblasts; actives raise or lower the signal;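 for AC50: MMP9 protein level quantified by ELISA in the co-culture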
Outline: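 ELISA read-out of MMP-9 at 24 h post-dosing in a co-culture of human skin keratinocytes and foreskin fibroblasts. Gain or loss of signal was fitted in both directions against DMSO.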

[5] = read-out: urokinase plasminogen activator (uPA), PLAU (gene 5328); experiment: BSK_KF3CT_uPA: BioMAP Diversity Plus: KF3CT Assay for urokinase plasminogen activator (uPA) Biomarker Activity (AID 2283075); settings: primary human keratinocytes with fibroblasts; actives raise or lower the signal
Outline: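 Skin co-culture (keratinocytes + foreskin fibroblasts), human primary; 24 h post-dose; uPA by ELISA; gain/loss fit vs DMSO baseline.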

CD40, CD40 (gene 958) = experiment: BSK_LPS_CD40: BioMAP Diversity Plus: LPS Assay for CD40 Biomarker Activity (AID 2283076); settings: primary human HUVEC with PBMC; actives raise or lower the signal
Outline: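 ELISA readout of CD40 in HUVEC/PBMC co-culture (BSK_LPS system), 24 h post-dosing; bidirectional curve fit, DMSO baseline; parallel SRB total-protein staining for cytotoxicity.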

[6] = read-out: E-selectin (Homo sapiens) (UniProt P16581); experiment: BSK_LPS_Eselectin: BioMAP Diversity Plus: LPS Assay for Eselectin Biomarker Activity (AID 2283077); settings: primary human HUVEC with PBMC; actives raise or lower the signal
Outline: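 ELISA readout of E-selectin, 24 h post-dose, HUVEC + PBMC co-culture (LPS system). Gain or loss of signal vs DMSO baseline, bidirectional fit.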

[7] = read-out: Interleukin-8 (IL8), CXCL8 (gene 3576); experiment: BSK_LPS_IL8: BioMAP Diversity Plus: LPS Assay for Interleukin-8 (IL8) Biomarker Activity (AID 2283078); settings: primary human HUVEC with PBMC; actives raise or lower the signal
Outline: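 HUVEC + PBMC co-culture, LPS-activated; test chemicals dosed, IL-8 read by ELISA at 24 h. Bidirectional curve fit vs DMSO baseline (gain or loss of signal).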

[8] = BSK_LPS_SRB: Viability Assessment in the BioMAP Diversity Plus: LPS Assay (AID 2283079); settings: primary human HUVEC with PBMC;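 note: total protein by sulforhodamine B absorbance as a cytotoxicity measure; measured one day after compound addition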
Outline: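 HUVEC + PBMC co-culture, LPS-stimulated; compound 24 h. 10% TCA fix, 0.1% SRB stain, A560. Bidirectional fit vs DMSO.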

[9] = read-out: Interleukin-1 alpha (IL1a), IL1A (gene 3552); experiment: BSK_LPS_IL1a: BioMAP Diversity Plus: LPS Assay for Interleukin-1 alpha (IL1a) Biomarker Activity (AID 2283080); settings: primary human HUVEC with PBMC; actives raise or lower the signal
Outline: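 HUVEC/PBMC co-culture, LPS system; 24 h after dosing; IL-1a by ELISA; gain or loss of signal fitted bidirectionally vs DMSO baseline.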

E-selectin (Homo sapiens), sequence (P16581 whole entry, looked up): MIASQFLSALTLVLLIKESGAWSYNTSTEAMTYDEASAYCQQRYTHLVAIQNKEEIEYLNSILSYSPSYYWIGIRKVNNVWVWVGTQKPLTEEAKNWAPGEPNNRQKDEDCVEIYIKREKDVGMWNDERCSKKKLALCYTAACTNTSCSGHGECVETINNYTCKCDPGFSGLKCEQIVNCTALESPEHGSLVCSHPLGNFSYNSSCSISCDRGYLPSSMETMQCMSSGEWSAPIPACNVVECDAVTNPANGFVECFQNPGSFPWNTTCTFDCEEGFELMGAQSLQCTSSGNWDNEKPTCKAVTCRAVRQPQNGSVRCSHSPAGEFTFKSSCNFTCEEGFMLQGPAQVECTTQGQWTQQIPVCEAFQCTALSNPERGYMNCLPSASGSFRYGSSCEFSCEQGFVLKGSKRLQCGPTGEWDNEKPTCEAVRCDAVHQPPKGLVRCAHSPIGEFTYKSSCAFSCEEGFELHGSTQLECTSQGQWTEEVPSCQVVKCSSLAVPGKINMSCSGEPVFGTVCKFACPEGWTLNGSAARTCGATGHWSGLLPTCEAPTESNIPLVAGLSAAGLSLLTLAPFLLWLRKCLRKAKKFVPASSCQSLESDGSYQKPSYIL

Row | SMILES | outcome [1] | outcome [2] | outcome [3] | outcome [4] | outcome [5] | outcome (CD40, CD40 (gene 958)) | outcome [6] | outcome [7] | outcome [8] | outcome [9] | AC50 (CD40, CD40 (gene 958)) | AC50 [6] | AC50 [7] | AC50 [8] | AC50 [9] | AC50 [1] | AC50 [2] | AC50 [4] | AC50 [5] | AC50 [3]
1 | CCCCCCCCCCCCCN1CC(C)OC(C)C1 (stereo unspecified) | inactive | inactive | inactive | inactive | inactive | inactive | inactive | inactive | inactive | inactive | – | – | – | – | – | – | – | – | – | –
2 | CC(C)(OOC(C)(C)c1ccccc1)c1ccccc1 | inactive | inactive | inactive | inactive | inactive | – | – | – | – | – | 34.6 µM (active) | 34 µM (active) | 30.1 µM (active) | 36.8 µM (active) | 29.2 µM (active) | – | – | – | – | –
3 | Cc1cc(N=Nc2ccccc2C)ccc1N | – | – | inactive | – | – | inactive | inactive | inactive | – | inactive | – | – | – | 9.83 µM (active) | – | 20 µM (active) | 28.5 µM (active) | 19.9 µM (active) | 39.2 µM (active) | –
4 | Nc1ccc(Oc2ccc(N)cc2)cc1 | inactive | inactive | inactive | inactive | inactive | inactive | inactive | inactive | inactive | inactive | – | – | – | – | – | – | – | – | – | –
5 | CC(C)(C)OOC(=O)c1ccccc1 | inactive | inactive | inactive | inactive | inactive | inactive | inactive | inactive | inactive | inactive | – | – | – | – | – | – | – | – | – | –
6 | Clc1ccc(C(c2ccc(Cl)cc2)C(Cl)(Cl)Cl)cc1 | – | – | – | – | – | – | – | – | – | – | 20 µM (active) | 31.7 µM (active) | 27.4 µM (active) | 28.9 µM (active) | 14.6 µM (active) | 11.7 µM (active) | 14.8 µM (active) | 11 µM (active) | 20.1 µM (active) | 12.7 µM (active)
7 | Cc1ccc(N=C=O)cc1N=C=O | inactive | inactive | inactive | inactive | inactive | inactive | inactive | inactive | inactive | inactive | – | – | – | – | – | – | – | – | – | –
8 | CCCCCCCCn1sccc1=O | – | – | – | – | – | – | – | – | – | – | 5.76 µM (active) | 9.25 µM (active) | 9.78 µM (active) | 20.8 µM (active) | 4.97 µM (active) | 11.2 µM (active) | 9.71 µM (active) | 12.4 µM (active) | 11.2 µM (active) | 10.6 µM (active)
9 | Brc1ccc(Oc2ccccc2)cc1 | inactive | inactive | inactive | inactive | inactive | inactive | inactive | inactive | inactive | inactive | – | – | – | – | – | – | – | – | – | –
10 | CCCCCCCCOC(=O)c1ccc(C(=O)OCCCCCCCC)c(C(=O)OCCCCCCCC)c1 | inactive | inactive | inactive | inactive | inactive | inactive | inactive | inactive | inactive | inactive | – | – | – | – | – | – | – | – | – | –
11 | CCCSC(=O)N(CCC)CCC | inactive | inactive | inactive | inactive | inactive | inactive | inactive | inactive | inactive | inactive | – | – | – | – | – | – | – | – | – | –
12 | CCNS(=O)(=O)C(F)(F)C(F)(F)C(F)(F)C(F)(F)C(F)(F)C(F)(F)C(F)(F)C(F)(F)F | inactive | – | inactive | – | inactive | inactive | inactive | inactive | inactive | inactive | 46.1 µM (active) and 42.2 µM (active) | – | 30 µM (active) | 44.2 µM (active) and 46 µM (active) | – | 48.2 µM (active) and 54.7 µM (active) | 19.3 µM (active) | 29.6 µM (active) and 40.2 µM (active) and 36.2 µM (active) | 50.5 µM (active) and 47.5 µM (active) | 47.8 µM (active)
13 | CN(C)[C@@H]1C(=O)C(C(N)=O)=C(O)[C@@]2(O)C(=O)C3=C(O)c4c(O)cccc4[C@@](C)(O)[C@H]3C[C@@H]12 | inactive | inactive | inactive | inactive | inactive | inactive | inactive | inactive | inactive | inactive | – | – | – | – | – | – | – | – | – | –
14 | CC(O)CCO (stereo unspecified) | inactive | inactive | inactive | inactive | inactive | inactive | inactive | inactive | inactive | inactive | – | – | – | – | – | – | – | – | – | –
15 | C=CCc1ccc2c(c1)OCO2 | inactive | inactive | inactive | inactive | inactive | inactive | inactive | inactive | inactive | inactive | – | – | – | – | – | – | – | – | – | –
16 | c1ccc(C2CO2)cc1 (stereo unspecified) | inactive | inactive | inactive | inactive | inactive | inactive | inactive | inactive | inactive | inactive | – | – | – | – | – | – | – | – | – | –
17 | CCC(C)c1ccc(O)cc1 (stereo unspecified) | inactive | inactive | inactive | inactive | inactive | inactive | inactive | inactive | inactive | inactive | – | – | – | – | – | – | – | – | – | –
18 | CNC(=O)Oc1cccc2c1OC(C)(C)C2 | inactive | inactive | inactive | inactive | inactive | inactive | inactive | inactive | inactive | inactive | – | – | – | – | – | – | – | – | – | –
19 | [As]#[In] | inactive | inactive | inactive | inactive | inactive | inactive | inactive | inactive | inactive | inactive | – | – | – | – | – | – | – | – | – | –
20 | Oc1ccccc1Cl | inactive | inactive | inactive | inactive | inactive | inactive | inactive | inactive | inactive | inactive | – | – | – | – | – | – | – | – | – | –
21 | CCC12COCN1COC2 | inactive | inactive | inactive | inactive | inactive | inactive | inactive | inactive | inactive | inactive | – | – | – | – | – | – | – | – | – | –
22 | c1ccc(NNc2ccccc2)cc1 | inactive | inactive | inactive | inactive | inactive | inactive | inactive | inactive | inactive | inactive | – | – | – | – | – | – | – | – | – | –
23 | Cc1ccc([N+](=O)[O-])cc1 | inactive | inactive | inactive | inactive | inactive | inactive | inactive | inactive | inactive | inactive | – | – | – | – | – | – | – | – | – | –
24 | Nc1ccc(Cl)cc1N | inactive | inactive | inactive | – | inactive | inactive | – | inactive | inactive | inactive | – | 4.45 µM (active) | – | – | – | – | – | 8.99 µM (active) | – | –
25 | O=C(Nc1ccccc1)c1ccccc1I | inactive | inactive | inactive | inactive | inactive | inactive | inactive | inactive | inactive | inactive | – | – | – | – | – | – | – | – | – | –
26 | c1ccc(N=Nc2ccccc2)cc1 | inactive | inactive | inactive | inactive | inactive | inactive | inactive | inactive | inactive | inactive | – | – | – | – | – | – | – | – | – | –
27 | Nc1cc(Cl)cc(C(=O)O)c1Cl | inactive | inactive | inactive | inactive | inactive | inactive | inactive | inactive | inactive | inactive | – | – | – | – | – | – | – | – | – | –

From PubChem BioAssay (EPA / NIEHS)
